SMILES strings stand for the structures. Active and inactive are the calls of the source.

The nature of assay [1]: A549 cell viability effects, profiling panel, calcein-AM fluorescence, 48 h, basal (AID 1162). Conditions: higher = more signal.
Assay [2] in a line: adipocyte viability effects, profiling panel, cell-based, 3T3-L1 adipocytes, calcein-AM fluorescence, 48 h, basal (AID 1163). Conditions: 3T3-L1 adipocytes viability, higher = more signal.
Assay [3] in a line: HepG2 cell viability effects, profiling panel, calcein-AM fluorescence, 48 h, basal (AID 1164). As to conditions: higher = more signal.
The nature of assay [4]: MM1S cell viability effects, profiling panel, calcein-AM fluorescence, 48 h, basal (AID 1165).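 Further: viability of MM1S multiple myeloma cells under basal unstimulated conditions.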 Conditions: higher = more signal.
The nature of assay [5]: basal RPMI8226 viability, no added stimulus, profiling panel, cell-based, calcein-AM fluorescence, 48 h, PK04 Diversity Set (AID 1166).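 Further: cells grown under basal conditions without added stimulus.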 Conditions: RPMI8226 myeloma viability, higher = more signal.
Assay [6] is described as follows: basal HepG2 mitochondrial membrane potential changes, profiling panel, cell-based, JC-1 fluorescence, 24 h, 100 nL compound (AID 1167). Conditions: higher = more signal.
Assay [7] can be described thus: basal 3T3-L1 adipocyte mitochondrial potential changes, profiling panel, cell-based, JC-1 fluorescence, 3T3-L1 adipocytes, 24 h, 100 nL compound (AID 1168). As to conditions: JC-1 mitochondrial fluorescence, higher = more signal, called active from +8 up or from −8 down.
Assay [8] can be described thus: basal RPMI8226 mitochondrial membrane potential changes, profiling panel, cell-based, JC-1 fluorescence, 24 h, 100 nL compound (AID 1169). Conditions: RPMI8226 myeloma, JC-1 mitochondrial potential fluorescence, higher = more signal.
Assay [9] in a line: basal MM1S mitochondrial membrane potential changes, profiling panel, cell-based, JC-1 fluorescence, 24 h, 100 nL compound (AID 1170). As to conditions: higher = more signal.
Assay [10] is described as follows: A549 lung cancer cell viability effects, profiling panel, resazurin fluorescence, 24 h, PK04 Diversity Set (AID 1171). As to conditions: higher = more signal, called active from +8 up or from −8 down. (In general: Resazurin is reduced to fluorescent resorufin, in cell work by metabolically active cells.)
Further: test concentration not given here.

With `C=CC[C@H](O)c1ccc(O)c2ccccc12`, the z-score is 0.902 in assay [1]; -0.0385 in [2]; -0.817 in assay [3]; -2.84 in assay [4]; -3.71 in assay [5]; -2.13 in assay [6]. In addition, the z-score in [7] is 0.241 (inactive); in [8], -0.752; in assay [9] it was -1.71; in assay [10] it was -0.409 (inactive).
Take `C=C(CCCC)C(=O)CC[C@H](OC(=O)c1ccccc1-c1ccccc1C(=O)O)c1cccc(OCCO)c1`: the z-score in assay [1] is -0.186; in [2], 0.415; in assay [3], -0.73; in assay [4], -3.37; in [5], -2.88; in [6], -0.789. For the same compound, the z-score in [7] was 0.379 (inactive); in [8] it was -0.451; in assay [9], -0.507; in assay [10], -0.611 (inactive).
On to `COc1ccc([Si](C)(C)[C@H]2[C@H](CC(=O)N3CCC[C@H]3CO)O[C@@]3(C(=O)N(C)c4c(Br)cc(C)cc43)[C@@H]2C)cc1`, for which the z-score was 0.709 in [1]; -0.333 in assay [2]; -0.232 in [3]; 0.0328 in assay [4]; -0.63 in assay [5]; 0.604 in assay [6]. The z-score in [7] was 0.123 (inactive); in assay [8], -0.126; in assay [9], -0.468; in assay [10], 0.809 (inactive).
Consider `CCCCCCc1nc(-c2ccc(OC)nc2)c(C)c2c1[Si](C(C)C)(C(C)C)OC2`, for which the z-score in assay [1] is -0.405; in [2] it was 1.26; in assay [3], 0.002; in [4] it was -2.26; in assay [5] it was -2.79; in [6], 0.103. Moreover, the z-score in assay [7] is 0.251 (inactive); in [8], -0.641; in [9] it was 0.498; in [10], 0.863 (inactive).
As for `CCOC(=O)C1=CC[C@@H](c2ccccc2)N(S(=O)(=O)c2ccc(C)cc2)[C@@H]1C#N`, the z-score in assay [1] was 0.25; in assay [2], -0.415; in assay [3], 0.278; in [4] it was -3.21; in assay [5], -2.77; in [6], 0.43. Further, the z-score in assay [7] is 0.726 (inactive); in assay [8], -0.791; in assay [9], -2.41; in assay [10], 0.433 (inactive).
Turning to `CC(C)(C)OC(=O)N1[C@@H](C=C(Br)Br)COC1(C)C`, the z-score was 0.4 in assay [1]; 0.46 in assay [2]; 1.32 in [3]; -0.255 in [4]; -0.639 in assay [5]; 0.175 in assay [6]. Further, the z-score was 1.2 (inactive) in assay [7], -0.187 in assay [8], 0.548 in [9] and -1.4 (inactive) in assay [10].
For `COc1cc(CO)cc(I)c1O[C@H]1C=C(C(=O)NCCO)C[C@@H](N(CCN2CCOCC2)C(=O)C2CCCO2)[C@@H]1O` (stereo not given in full), the z-score in assay [1] was 1.51; in assay [2], -0.786; in [3] it was 0.315; in assay [4], 0.605; in assay [5] it was -0.984; in assay [6], 1.68. In addition, the z-score is -0.526 (inactive) in [7], 0.385 in assay [8], -0.1 in assay [9] and -0.0953 (inactive) in assay [10].
Turning to `CCCC[C@@H](O)C1=C(C)Cn2c(=O)n(-c3ccccc3)c(=O)n2[C@H]1CO`, the z-score in assay [1] is 1.38; in [2] it was 0.345; in [3] it was 0.108; in assay [4] it was 0.548; in assay [5] it was 0.617; in [6], 0.372. Also, the z-score in assay [7] was 0.276 (inactive); in [8], -0.347; in assay [9], -0.804; in [10], -1.16 (inactive).
Regarding `[N-]=[N+]=Nc1ccccc1C[C@]1(C(=O)N2CCCCC2)N=C(c2ccc(OCCCO)cc2)O[C@H]1c1ccccc1`, the z-score in assay [1] was -0.786; in assay [2], 0.0946; in [3], 0.014; in [4], -3.29; in assay [5] it was -4.3; in [6], 0.839. Further, the z-score was 0.231 (inactive) in assay [7], -1.2 in [8], -2.15 in assay [9] and -0.676 (inactive) in assay [10].
As for `CN(C)CCCC[C@@H]1NC(=O)[C@H]2C[C@@H](C(=O)NCCCCCCNC(=O)CS)[C@@H](c3cccc(OCCO)c3)N2C1=O`, the z-score in assay [1] was -0.234; in assay [2], -0.288; in [3] it was -0.384; in [4], -0.315; in [5], -0.357; in [6], -1.27. Moreover, the z-score is -0.0363 (inactive) in [7], 0.503 in assay [8], -0.177 in assay [9] and 0.0246 (inactive) in assay [10].
With `COC(=O)[C@@]1(Cc2ccc(F)cc2)[C@@H]2C(=CC(=O)[C@H]2CC(=O)C(=O)N2CCCC2)CN1C(=O)c1ccccc1`, the z-score in [1] is -1.77; in [2], 1.16; in assay [3] it was -1.32; in assay [4], -2.6; in [5], -4.29; in [6], 3.9. Moreover, the z-score in [7] is -0.568 (inactive); in assay [8], -0.686; in assay [9] it was -2.82; in [10], -1.97 (inactive).
In the case of `C[C@]12C(=O)N(CCO)[C@@H]3C(=O)N(c4ccc(Cl)cc4)CC=CC31O[C@@H]1/C=C\CCCOC(=O)C12` (stereo not given in full), the z-score in assay [1] is 0.614; in [2] it was 1.38; in assay [3], 0.488; in assay [4] it was 0.971; in assay [5] it was -0.966; in assay [6], -0.646. The z-score in [7] is -0.766 (inactive); in assay [8], -0.129; in assay [9], 1.61; in assay [10] it was -1.3 (inactive).
Regarding `CC[C@@H]1C=C(C(=O)O)[C@H](c2cccc(Cl)c2)N1S(=O)(=O)c1ccc(C)cc1`, the z-score in assay [1] is -0.0107; in assay [2], -0.762; in assay [3], 0.223; in assay [4] it was 0.126; in [5], 0.0221; in [6], -0.743. Moreover, the z-score in [7] is -0.41 (inactive); in assay [8] it was -0.623; in assay [9], -0.343; in assay [10], -0.628 (inactive).
For `COCCCNC(=O)[C@]1(Cc2ccccc2N=[N+]=[N-])N=C(c2ccc(OCCCO)cc2)O[C@@H]1c1ccccc1`, the z-score in assay [1] is -0.751; in assay [2] it was 0.16; in [3], -0.757; in assay [4], -3.22; in [5] it was -3.9; in assay [6] it was 2.34. Further, the z-score was 1.84 (inactive) in [7], -1.27 in assay [8], -0.774 in assay [9] and 0.345 (inactive) in assay [10].
For the compound `COc1ccc(C(=O)Nc2cccc(CN3C(=O)[C@]4(O[C@H](CC(=O)N(CCO)Cc5ccccc5)[C@@H]([Si](C)(C)c5ccc(OC)cc5)[C@@H]4C)c4ccccc43)c2)cc1`, the z-score was -0.983 in assay [1]; 0.385 in assay [2]; -0.801 in [3]; -0.829 in assay [4]; -3.92 in assay [5]; 0.52 in [6]. Further, the z-score in assay [7] is 1.3 (inactive); in [8] it was -0.877; in assay [9], -1.51; in [10] it was -1.51 (inactive).

The record behind these values is PubChem BioAssay.
